Assay results from the supplement of paper PMC8728848.
Many of the other results were omitted from the sample, so the strongest signals are more common in it than they were.

Legend:
Test in all cases: glycan array binding signal (z-score within array); higher = stronger binding
Settings in all cases: glycan notation: IUPAC condensed, linker removed
[1] = target: Fuc(a1-2)Gal(b1-3)GalNAc(b1-3)Gal(a1-4)Gal(b1-4)Glc
Procedure, shortened: (§1)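 The binding signal is a Z-score computed within each array. Data were drawn from 3228 arrays in the Consortium for Functional Glycomics database, restricted to those with a known protein sequence. Scores were averaged over arrays of the same protein sequence at different concentrations or buffers, and over linkers, and negative values can be taken as non-binding.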

Fuc(a1-2)Gal(b1-4)Glc6S = target: Fuc(a1-2)Gal(b1-4)Glc6S
Procedure, shortened: as §1

[2] = target: Fuc(a1-2)Gal(b1-4)[Fuc(a1-3)]GlcNAc(b1-3)Gal(b1-4)[Fuc(a1-3)]GlcNAc(b1-3)Gal(b1-4)[Fuc(a1-3)]GlcNAc
Procedure, shortened: as §1

Fuc(a1-2)Gal6S(b1-4)Glc = target: Fuc(a1-2)Gal6S(b1-4)Glc
Procedure, shortened: as §1

[3] = target: Fuc(a1-2)[Gal(a1-3)]Gal(b1-3)GlcNAc
Procedure, shortened: as §1

[4] = target: Fuc(a1-2)[Gal(a1-3)]Gal(b1-4)Glc
Procedure, shortened: as §1

[5] = target: Fuc(a1-2)[Gal(a1-3)]Gal(b1-4)GlcNAc
Procedure, shortened: as §1

[6] = target: Fuc(a1-2)[GalNAc(a1-3)]Gal(b1-4)Glc
Procedure, shortened: as §1

[7] = target: Fuc(a1-2)[GalNAc(b1-3)]Gal
Procedure, shortened: as §1

[8] = target: Fuc(a1-3)[Gal(b1-4)]GlcNAc6S
Procedure, shortened: as §1

Gal(a1-3)Gal(b1-4)GlcNAc = target: Gal(a1-3)Gal(b1-4)GlcNAc
Procedure, shortened: as §1

Gal(b1-2)Gal = target: Gal(b1-2)Gal
Procedure, shortened: as §1

[9] = target: Gal(b1-3)GalNAc(b1-4)Gal(b1-4)Glc
Procedure, shortened: as §1

[10] = target: Gal(b1-3)[Fuc(a1-4)]GlcNAc
Procedure, shortened: as §1

[11] = target: Gal(b1-3)[Fuc(a1-4)]GlcNAc(b1-3)Gal(b1-4)GlcNAc
Procedure, shortened: as §1

[12] = target: Gal(b1-4)GlcNAc(b1-3)Gal(b1-4)Glc
Procedure, shortened: as §1

[13] = target: Gal3S(b1-3)[Fuc(a1-4)]GlcNAc
Procedure, shortened: as §1

Gal3S(b1-4)Glc = target: Gal3S(b1-4)Glc
Procedure, shortened: as §1

Gal4S(b1-4)GlcNAc = target: Gal4S(b1-4)GlcNAc
Procedure, shortened: as §1

[14] = target: GalNAc(b1-3)Gal(a1-4)Gal(b1-4)GlcNAc
Procedure, shortened: as §1

GlcA(b1-3)Gal = target: GlcA(b1-3)Gal
Procedure, shortened: as §1

GlcNAc(b1-3)Gal = target: GlcNAc(b1-3)Gal
Procedure, shortened: as §1

[15] = target: GlcNAc(b1-4)Gal(b1-4)GlcNAc
Procedure, shortened: as §1

GlcNAc(b1-4)GlcNAc = target: GlcNAc(b1-4)GlcNAc
Procedure, shortened: as §1

[16] = target: Neu5Ac(a2-3)Gal(b1-3)GlcNAc(b1-3)Gal(b1-3)GlcNAc
Procedure, shortened: as §1

[17] = target: Neu5Ac(a2-3)Gal(b1-4)GlcNAc(b1-6)[Gal(b1-3)]GalNAc
Procedure, shortened: as §1

[18] = target: Neu5Ac(a2-6)Gal(b1-4)GlcNAc(b1-2)Man(a1-3)[GlcNAc(b1-2)Man(a1-6)]Man(b1-4)GlcNAc(b1-4)GlcNAc
Procedure, shortened: as §1

[19] = target: Neu5Ac(a2-6)Gal(b1-4)GlcNAc(b1-2)Man(a1-6)[GlcNAc(b1-2)Man(a1-3)]Man(b1-4)GlcNAc(b1-4)GlcNAc
Procedure, shortened: as §1

[20] = target: Neu5Ac(a2-6)Gal(b1-4)GlcNAc(b1-3)Gal(b1-4)[Fuc(a1-3)]GlcNAc(b1-3)Gal(b1-4)[Fuc(a1-3)]GlcNAc
Procedure, shortened: as §1

[21] = target: Neu5Gc(b2-6)Gal(b1-4)GlcNAc
Procedure, shortened: as §1

B1: Gal 8 (Homo sapiens), O00214 (protein)
chain: MMLSLNNLQNIIYNPVIPFVGTIPDQLDPGTLIVIRGHVPSDADRFQVDLQNGSSMKPRADVAFHFNPRFKRAGCIVCNTLINEKWGREEITYDTPFKREKSFEIVIMVKDKFQVAVNGKHTLLYGHRIGPEKIDTLGIYGKVNIHSIGFSFSSDLQSTQASSLELTEISRENVPKSGTPQLPSNRGGDISKIAPRTVYTKSKDSTVNHTLTCTKIPPMNYVSKRLPFAARLNTPMGPGRTVVVKGEVNANAKSFNVDLLAGKSKDIALHLNPRLNIKAFVRNSFLQESWGEEERNITSFPFSPGMYFEMIIYCDVREFKVAVNGVHSLEYKHRFKELSSIDTLEINGDIHLLEVRSW
For B1, the “glycan array binding signal (z-score)” value [1] was -0.141, the “glycan array binding signal (z-score)” value (Fuc(a1-2)Gal(b1-4)Glc6S) was 0.286 and the “glycan array binding signal (z-score)” value [2] was -0.386. For the same binder, the “glycan array binding signal (z-score)” value (Fuc(a1-2)Gal6S(b1-4)Glc) was -0.427, the “glycan array binding signal (z-score)” value [3] was 3.58 and the “glycan array binding signal (z-score)” value [4] was 5.02. The “glycan array binding signal (z-score)” value [5] was 4.8, the “glycan array binding signal (z-score)” value [6] was 4.22 and the “glycan array binding signal (z-score)” value [7] was 0.118. The “glycan array binding signal (z-score)” value [8] was -0.432, the “glycan array binding signal (z-score)” value (Gal(a1-3)Gal(b1-4)GlcNAc) was 0.236 and the “glycan array binding signal (z-score)” value (Gal(b1-2)Gal) was -0.401. The “glycan array binding signal (z-score)” value [9] was 0.32, the “glycan array binding signal (z-score)” value [10] was -0.413 and the “glycan array binding signal (z-score)” value [11] was 0.294. The “glycan array binding signal (z-score)” value [12] was 2.43, the “glycan array binding signal (z-score)” value [13] was -0.42 and the “glycan array binding signal (z-score)” value (Gal3S(b1-4)Glc) was 0.286. For the same binder, the “glycan array binding signal (z-score)” value (Gal4S(b1-4)GlcNAc) was -0.395, the “glycan array binding signal (z-score)” value [14] was 0.145 and the “glycan array binding signal (z-score)” value (GlcA(b1-3)Gal) was -0.451. The “glycan array binding signal (z-score)” value (GlcNAc(b1-3)Gal) was -0.434, the “glycan array binding signal (z-score)” value [15] was -0.425 and the “glycan array binding signal (z-score)” value (GlcNAc(b1-4)GlcNAc) was -0.449. For the same binder, the “glycan array binding signal (z-score)” value [16] was 0.949, the “glycan array binding signal (z-score)” value [17] was 0.196 and the “glycan array binding signal (z-score)” value [18] was -0.45. For the same binder, the “glycan array binding signal (z-score)” value [19] was -0.442, the “glycan array binding signal (z-score)” value [20] was -0.365 and the “glycan array binding signal (z-score)” value [21] was -0.452.
